Consider 40 sequences from the OligoGym collection.
Also: reference of the scale not given here.

The target in the first assay is SELO. Briefly: pooled miR-30 sensor sort-seq; sequence = guide strand. The note with it: shRNA.
Take TTGAGCTGCAGCTCCCAGCGCT: the sensor-assay potency score (higher = more potent) was -0.647.
The same measure, in the same setting: as for TCGCTGCATAGAAACTCCCGGA, the figure is -0.819; as for TTGCCGCTGAAGAACAGCGCGG, -1.34; as for TTCCTCAGCACGTACTTCGGGT, -0.346.
Same read-out and setting: under TTTGGGATTACCATCATAGAAC stands -1.22; under TTCGCTGCATAGAAACTCCCGG, 0.0168; under ATCTTCTGCAGGTAGTGCCTTT, -1.13.

A further assay has as its target SEMA3B. The description is as above. The note with it: shRNA.
On to AACTGGATGACATCGTCTGGGA, for which the sensor-assay potency score (higher = more potent) was -0.898.
Same read-out and setting: as for TACTTTAGTACAGTCGGCCTGC, the figure is 0.558.
Sequence TTGGAAGAAATTTGCATGCTGG came in with a sensor-assay potency score (higher = more potent) of 0.12.
Same read-out and setting: as for TACCTTGACAAACTTGGGCTCA, the figure is -0.131; as for TCACACTCCAGAAAGGCGCTGC, 0.144; as for TTGTGTTCCAGCAGCGCGGGAC, -0.691.
Same read-out and setting: under TTGGTGGAACTGAAGGTGCCAA stands -0.717.
Sequence TAGATTTTGTCGTCGTCTGGGT returned a sensor-assay potency score (higher = more potent) of 0.074.
As to ATGCTGTACACGCACACCGCAG, the sensor-assay potency score (higher = more potent) was -1.8.
On the same count and under the same terms, under TTCAGGAACGTCGTCCACTTGT stands -0.531.
Regarding TTGCATGCTGGTGACAGCGGCC, the sensor-assay potency score (higher = more potent) is -0.767.
Take TCTCCGGAGCACAACGTGCTGG: the sensor-assay potency score (higher = more potent) was -0.802.

The target of a further assay is SEMA5A. The description is as above. The note with it: shRNA.
Turning to TTTCGATTCTCTGTCTTCCCAC, the sensor-assay potency score (higher = more potent) came to 0.0611.
Same read-out and setting: as for TTATGAAATATTATGGACCTAT, the figure is -0.515.
On the same count and under the same terms, as for TCTTCCAGCAAACAGCTGCTTG, the figure is -1.24; as for TTGAAGACGCACACAGCTGAGG, -0.713.
On the same count and under the same terms, under ATCTCTTCCAGCAAACAGCTGC stands -0.82; under ATTAGAGTCAAACACACACGGC, -0.728.
Take TTAGAGTCAAACACACACGGCC: the sensor-assay potency score (higher = more potent) was -0.151.
As for TTGCAGTATCTTTCCTCGCGGT, the sensor-assay potency score (higher = more potent) was -0.492.
On the same count and under the same terms, as for TATCGTTCTTGCACACCCGGGC, the figure is -0.125.
Still for that read-out and setting: under ATATCGTTCTTGCACACCCGGG stands -1.15; under TAGAACAGTACCGCATTTCGAT, -0.368.
Same read-out and setting: under TTCTTCGCTCTGAACTCCCGTA stands -0.152.

The next assay concerns the target SEMA6D. Described as above. The conditions noted are these: shRNA.
Consider TTTTTTTTGACATTTGTGCAAG, for which the sensor-assay potency score (higher = more potent) was -0.63.
As to TAATAGACTGCAGAACATCAAA, the sensor-assay potency score (higher = more potent) was -1.03.
Regarding TTTAGGAGAATCAATATTCTGT, the sensor-assay potency score (higher = more potent) is -0.109.
Still for that read-out and setting: under TTTCTTTCCTTGAAGCTCCATG stands -0.704; under TATGTCTGTAATAGACTGCAGA, -0.657; under TTTTACATGATCCATAACGCTC, -0.732.
For TATTCTAAGGTACTCAACCTGT, the sensor-assay potency score (higher = more potent) was -0.752.
Take TACTTTTTCAATGTCATCCATG: the sensor-assay potency score (higher = more potent) was -0.449.
With TTGAATAGTGATAGTCGACAGT, the sensor-assay potency score (higher = more potent) is -0.481.
